For the assay, the system named is iBMDM (immortalised mouse bone-marrow-derived macrophages), LPS-stimulated. The assay is described as follows: mitochondrial superoxide (MitoSOX fluorescence) fold increase over unstimulated control; higher = more LPS-induced mitochondrial ROS (less inhibition). Particulars: inhibitor concentration: 500 nM, LPS: 100 ng/ml. Put shortly: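 Values are fold induction of mitochondrial superoxide relative to untreated macrophages, as a mean of replicates. Immortalised mouse bone-marrow-derived macrophages, seeded in triplicate in black 96-well plates, spent 20 h in phenol-red-free 1% FCS/DMEM before a 30 min pretreatment with kinase inhibitors (500 nM). After 10 min loading with 1 μM MitoSox, cells received LPS (100 ng/ml), and fluorescence (510/580 nm) was measured every 60 min for 4 h.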

± gives the standard deviation of the averaged measurements.

For the compound `CCN1CCN(C(=O)Cc2ccc(Nc3ncc(F)c(Nc4ccc(C(=O)Nc5ccccc5Cl)cc4)n3)cc2)CC1` [Aurora A Inhibitor I], the mitochondrial superoxide reads like this: (time after LPS: 1 h) 1.17 ± 0.065; (time after LPS: 2 h) 1.24 ± 0.014; (time after LPS: 4 h) 1.32 ± 0.049.

In turn, `Cn1cc(C2=C(c3cn(C4CCN(Cc5ccccn5)CC4)c4ccccc34)C(=O)NC2=O)c2ccccc21` returned a mitochondrial superoxide (time after LPS: 1 h) of 1.7 ± 0.15, a mitochondrial superoxide (time after LPS: 2 h) of 1.76 ± 0.18 and a mitochondrial superoxide (time after LPS: 4 h) of 1.92 ± 0.14.

For the compound `CC(C)(C)c1cc(C=C(C#N)C#N)cc(Br)c1O`, the mitochondrial superoxide (time after LPS: 1 h) turned out to be 1.12 ± 0.029, the mitochondrial superoxide (time after LPS: 2 h) is 1.16 ± 0.069 and the mitochondrial superoxide (time after LPS: 4 h) amounted to 1.11 ± 0.063.

For the compound `O=c1[nH]c2ccc(Cl)cc2c(N[C@@H]2CN3CCC2CC3)c1-c1nc2ccccc2[nH]1`, the mitochondrial superoxide reads like this: (time after LPS: 1 h) 1.2 ± 0.013; (time after LPS: 2 h) 1.4 ± 0.045; (time after LPS: 4 h) 1.68 ± 0.044.

On to `N#CC(C#N)=Cc1ccc(O)c(O)c1`, for which the mitochondrial superoxide was determined as 1.364 ± 0.013 (time after LPS: 1 h), 1.45 ± 0.055 (time after LPS: 2 h) and 1.666 ± 0.0094 (time after LPS: 4 h).

As to `COC[C@H]1OC(=O)c2coc3c2[C@@]1(C)C1=C(C3=O)[C@@H]2CCC(=O)[C@@]2(C)C[C@H]1OC(C)=O` [Wortmannin], the mitochondrial superoxide was found to be 1.4 ± 0.084 (time after LPS: 1 h), 1.45 ± 0.05 (time after LPS: 2 h) and 1.78 ± 0.079 (time after LPS: 4 h).

As to `CC(C)(C)c1cc(C=C(C#N)C#N)cc(C(C)(C)C)c1O` [Tyrphostin 9], the mitochondrial superoxide is 1.17 ± 0.033 (time after LPS: 1 h), 1.21 ± 0.041 (time after LPS: 2 h) and 1.275 ± 0.0071 (time after LPS: 4 h).

As to `Cc1ccccc1-n1c(Cn2ncc3c(N)ncnc32)nc2cccc(C)c2c1=O`, the mitochondrial superoxide runs as follows: (time after LPS: 1 h) 1.14 ± 0.012; (time after LPS: 2 h) 1.25 ± 0.041; (time after LPS: 4 h) 1.32 ± 0.04.

Source of the values: the supplement of paper PMC7393113.
